Results filed as inconclusive are left out. Activity calls are given as the source filed them. Rule for the calls: active = hit-call score of the fitted dose curve at least 0.9, where 1 is the maximum; inconclusive = response in the unintended direction; inactive = score below 0.9.

Sequence of human Raf-1 Proto-Oncogene, serine/threonine Kinase (RAF1), RAF1 (gene 5894) (P04049 whole entry, looked up): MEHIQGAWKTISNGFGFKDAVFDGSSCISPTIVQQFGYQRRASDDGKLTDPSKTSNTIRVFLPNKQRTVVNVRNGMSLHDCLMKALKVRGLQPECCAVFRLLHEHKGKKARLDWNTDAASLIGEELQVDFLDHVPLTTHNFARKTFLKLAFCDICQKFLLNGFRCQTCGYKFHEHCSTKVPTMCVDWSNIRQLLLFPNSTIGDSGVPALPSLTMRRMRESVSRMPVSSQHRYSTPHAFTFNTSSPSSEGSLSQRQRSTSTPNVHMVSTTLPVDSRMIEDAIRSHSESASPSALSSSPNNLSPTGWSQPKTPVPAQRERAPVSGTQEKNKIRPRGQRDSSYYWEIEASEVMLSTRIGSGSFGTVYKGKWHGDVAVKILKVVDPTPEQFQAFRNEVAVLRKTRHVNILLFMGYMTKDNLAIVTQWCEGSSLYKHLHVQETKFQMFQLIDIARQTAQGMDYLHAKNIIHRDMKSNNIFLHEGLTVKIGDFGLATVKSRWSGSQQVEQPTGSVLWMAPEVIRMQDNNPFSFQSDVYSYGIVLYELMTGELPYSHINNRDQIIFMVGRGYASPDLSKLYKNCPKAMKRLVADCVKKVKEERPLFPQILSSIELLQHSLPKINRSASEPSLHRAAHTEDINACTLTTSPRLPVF
Sequence of human Sirtuin 2 (SIRT2), SIRT2 (gene 22933) (Q8IXJ6 whole entry, looked up): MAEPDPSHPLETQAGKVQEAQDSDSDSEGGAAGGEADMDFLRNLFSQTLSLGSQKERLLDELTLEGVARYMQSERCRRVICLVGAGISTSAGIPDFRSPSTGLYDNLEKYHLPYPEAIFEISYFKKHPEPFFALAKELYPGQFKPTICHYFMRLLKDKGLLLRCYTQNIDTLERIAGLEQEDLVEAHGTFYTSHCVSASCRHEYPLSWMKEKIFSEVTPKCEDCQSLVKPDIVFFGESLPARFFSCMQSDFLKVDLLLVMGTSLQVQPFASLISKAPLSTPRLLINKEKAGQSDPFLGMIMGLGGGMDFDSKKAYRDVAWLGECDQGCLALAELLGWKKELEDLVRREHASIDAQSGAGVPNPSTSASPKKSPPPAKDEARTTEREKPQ
Sequence of human Protein Tyrosine Phosphatase Receptor Type M (PTPRM), PTPRM (gene 5797) (P28827 whole entry, looked up): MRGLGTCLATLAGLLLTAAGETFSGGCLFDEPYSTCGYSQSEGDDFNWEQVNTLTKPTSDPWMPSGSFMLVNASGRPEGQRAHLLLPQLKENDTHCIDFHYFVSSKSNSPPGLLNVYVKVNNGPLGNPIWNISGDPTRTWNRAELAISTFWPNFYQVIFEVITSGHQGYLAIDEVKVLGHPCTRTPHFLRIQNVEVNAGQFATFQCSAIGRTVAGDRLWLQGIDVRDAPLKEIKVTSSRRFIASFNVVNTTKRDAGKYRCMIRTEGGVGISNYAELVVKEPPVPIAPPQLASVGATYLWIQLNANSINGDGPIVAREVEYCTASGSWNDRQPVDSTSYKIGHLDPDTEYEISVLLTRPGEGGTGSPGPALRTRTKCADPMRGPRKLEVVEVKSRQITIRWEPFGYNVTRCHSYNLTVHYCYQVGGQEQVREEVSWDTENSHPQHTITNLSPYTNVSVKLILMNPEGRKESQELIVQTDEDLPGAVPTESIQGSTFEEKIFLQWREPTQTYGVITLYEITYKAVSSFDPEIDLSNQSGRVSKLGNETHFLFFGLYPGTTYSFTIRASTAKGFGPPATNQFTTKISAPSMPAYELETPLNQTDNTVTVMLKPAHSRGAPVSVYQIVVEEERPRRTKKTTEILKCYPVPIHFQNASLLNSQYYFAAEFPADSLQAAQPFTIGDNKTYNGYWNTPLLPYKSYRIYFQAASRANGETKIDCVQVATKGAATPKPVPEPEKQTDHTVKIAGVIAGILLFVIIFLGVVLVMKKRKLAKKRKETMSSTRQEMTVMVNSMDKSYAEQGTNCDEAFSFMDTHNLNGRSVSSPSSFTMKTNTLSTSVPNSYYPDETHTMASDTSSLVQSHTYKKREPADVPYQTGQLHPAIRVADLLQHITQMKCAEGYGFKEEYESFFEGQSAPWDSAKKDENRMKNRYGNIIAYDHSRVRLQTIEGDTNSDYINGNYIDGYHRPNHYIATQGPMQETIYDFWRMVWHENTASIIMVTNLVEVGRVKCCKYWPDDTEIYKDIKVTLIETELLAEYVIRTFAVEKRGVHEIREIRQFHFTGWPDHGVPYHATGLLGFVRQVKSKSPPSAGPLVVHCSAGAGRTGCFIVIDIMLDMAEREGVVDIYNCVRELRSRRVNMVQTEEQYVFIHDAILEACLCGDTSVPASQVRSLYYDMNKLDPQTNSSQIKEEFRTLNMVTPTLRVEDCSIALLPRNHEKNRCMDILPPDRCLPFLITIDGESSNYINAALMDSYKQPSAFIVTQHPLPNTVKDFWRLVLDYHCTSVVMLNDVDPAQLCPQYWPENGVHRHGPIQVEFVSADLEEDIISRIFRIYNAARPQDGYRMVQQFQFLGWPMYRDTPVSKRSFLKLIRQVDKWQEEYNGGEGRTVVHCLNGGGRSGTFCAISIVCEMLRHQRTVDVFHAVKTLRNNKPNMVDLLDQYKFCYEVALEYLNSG

One assay addresses human Protein Tyrosine Phosphatase Receptor Type M (PTPRM), PTPRM (gene 5797) (UniProt P28827). In words: NVS_ENZ_hPTPRM: NovaScreen (NVS) Enzymatic Assay for human Protein Tyrosine Phosphatase Receptor Type M (PTPRM) (AID 2283215). The essentials: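 Read-out is fluorescence after electrophoretic separation of substrate and product, taken 1.33 h post-dosing with recombinant enzyme. Compounds screened at 25 uM in duplicate, then concentration series for actives; activity as signal loss relative to DMSO.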
Consider `COP(=O)(OC)OC(Br)C(Cl)(Cl)Br` (configuration not stated), for which the compound was called inactive.

Regarding `CC1(C(=O)Nc2ccc(O)c(Cl)c2Cl)CCCCC1`, the outcome was inactive.

On to `O=[N+]([O-])c1cc(C(F)(F)F)c(Cl)c([N+](=O)[O-])c1Nc1ncc(C(F)(F)F)cc1Cl`, for which the call was inactive.

In the case of `Nc1c(Cl)cc([N+](=O)[O-])cc1Cl`, the compound was classed as inactive.

Take `CC[C@H](C)[C@H]1O[C@]2(C=C[C@@H]1C)C[C@@H]1C[C@@H](C/C=C(\C)[C@@H](O[C@H]3C[C@H](OC)[C@@H](O[C@H]4C[C@H](OC)[C@@H](NC)[C@H](C)O4)[C@H](C)O3)[C@@H](C)/C=C/C=C3\CO[C@@H]4[C@H](O)C(C)=C[C@@H](C(=O)O1)[C@]34O)O2`: the AC50 (as a rule, the concentration at which the activity in the assay is half-maximal) is 9.67 µM (active).

On to `N#CSCSC#N`, for which the result was inactive.

Another assay concerns the target human Raf-1 Proto-Oncogene, serine/threonine Kinase (RAF1), RAF1 (gene 5894) (UniProt P04049). The assay is described as follows: NVS_ENZ_hRAF1: NovaScreen (NVS) Enzymatic Assay for human Raf-1 Proto-Oncogene, serine/threonine Kinase (RAF1) (AID 2283216). An outline of the steps:
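Single-point screening at 25 uM (duplicate), followed by singleton concentration-response to 50 uM maximum for chemicals exceeding threshold. Enzyme activity from fluorescent substrate-product mobility-shift separation after 1 h, relative to DMSO.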
On to `CN(C)[C@@H]1C(=O)C(C(N)=O)=C(O)[C@@]2(O)C(=O)C3=C(O)c4c(O)cccc4[C@@](C)(O)[C@H]3[C@H](O)[C@@H]12`, for which the AC50 was 11.1 µM (active).

For the compound `CN(C)NC(=O)CCC(=O)O`, the outcome was inactive.

Consider `CN(C)C(=O)Nc1cccc(C(F)(F)F)c1`, for which the outcome was inactive.

As to `CCCOc1nn(C(=O)NS(=O)(=O)c2ccccc2C(=O)OC)c(=O)n1C`, the compound was classed as inactive.

In the case of `CCCOCC(=Nc1ccc(Cl)cc1C(F)(F)F)n1ccnc1`, the compound was classed as inactive.

The next assay addresses human Sirtuin 2 (SIRT2), SIRT2 (gene 22933) (UniProt Q8IXJ6). The assay is described as follows: NVS_ENZ_hSIRT2: NovaScreen (NVS) Enzymatic Assay for human Sirtuin 2 (SIRT2) (AID 2283217). The essentials: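 Single-point duplicate screen at 25 uM, then concentration-response (max 50 uM) for chemicals passing threshold. Enzyme activity of recombinant human SIRT2 measured after 1 hr by fluorescence with mobility-shift separation of product; DMSO baseline.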
On to `FC(F)C(F)(F)OCC(Cn1cncn1)c1ccc(Cl)cc1Cl` (configuration not stated), for which the AC50 is 14.6 µM (active).

For `CC[C@H](C)[C@H]1O[C@]2(C=C[C@@H]1C)C[C@@H]1C[C@@H](C/C=C(\C)[C@@H](O[C@H]3C[C@H](OC)[C@@H](O[C@H]4C[C@H](OC)[C@@H](NC)[C@H](C)O4)[C@H](C)O3)[C@@H](C)/C=C/C=C3\CO[C@@H]4[C@H](O)C(C)=C[C@@H](C(=O)O1)[C@]34O)O2`, the AC50 was 25 µM (active).

Consider `O=C(O)c1cc(Oc2ccc(C(F)(F)F)cc2Cl)ccc1[N+](=O)[O-]`, for which the result was inactive.

For a further assay, the target named is human Sirtuin 1 (SIRT1), SIRT1 (gene 23411) (UniProt Q96EB6). In words: NVS_ENZ_hSIRT1: NovaScreen (NVS) Enzymatic Assay for human Sirtuin 1 (SIRT1) (AID 2283219). The essentials: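 Cell-free recombinant SIRT1 with a fluorescent substrate; substrate and product separated by electrophoretic mobility shift and read by fluorescence intensity, 1 h after dosing. Primary screen at 25 uM in duplicate; hits re-run in concentration-response up to 50 uM, relative to DMSO.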
Sequence of human Sirtuin 1 (SIRT1), SIRT1 (gene 23411) (Q96EB6 whole entry, looked up): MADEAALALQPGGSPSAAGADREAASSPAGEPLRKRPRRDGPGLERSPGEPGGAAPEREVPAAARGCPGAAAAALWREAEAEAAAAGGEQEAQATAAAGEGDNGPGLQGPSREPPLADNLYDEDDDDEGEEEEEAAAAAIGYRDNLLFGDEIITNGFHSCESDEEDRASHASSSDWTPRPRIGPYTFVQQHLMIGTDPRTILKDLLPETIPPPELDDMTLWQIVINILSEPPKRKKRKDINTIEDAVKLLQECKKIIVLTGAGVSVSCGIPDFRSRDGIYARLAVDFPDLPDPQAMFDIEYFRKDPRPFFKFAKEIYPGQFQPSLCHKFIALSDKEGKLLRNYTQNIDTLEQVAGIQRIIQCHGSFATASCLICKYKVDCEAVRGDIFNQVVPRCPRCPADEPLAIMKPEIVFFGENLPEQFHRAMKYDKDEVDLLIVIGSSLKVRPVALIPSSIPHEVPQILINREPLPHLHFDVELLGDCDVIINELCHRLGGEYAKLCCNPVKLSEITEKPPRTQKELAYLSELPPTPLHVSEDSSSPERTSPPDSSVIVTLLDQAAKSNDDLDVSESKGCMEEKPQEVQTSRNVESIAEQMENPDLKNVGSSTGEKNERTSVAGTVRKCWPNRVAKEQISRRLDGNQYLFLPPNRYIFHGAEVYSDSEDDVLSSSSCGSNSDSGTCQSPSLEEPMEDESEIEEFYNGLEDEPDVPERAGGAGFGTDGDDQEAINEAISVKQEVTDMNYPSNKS
For `COP(=O)(OC)OC(Br)C(Cl)(Cl)Br` (configuration not stated), the AC50 is 15.8 µM (active).

In the case of `CC[C@H](C)[C@H]1O[C@]2(C=C[C@@H]1C)C[C@@H]1C[C@@H](C/C=C(\C)[C@@H](O[C@H]3C[C@H](OC)[C@@H](O[C@H]4C[C@H](OC)[C@@H](NC)[C@H](C)O4)[C@H](C)O3)[C@@H](C)/C=C/C=C3\CO[C@@H]4[C@H](O)C(C)=C[C@@H](C(=O)O1)[C@]34O)O2`, the result was inactive.

In the case of `N#CSCSC#N`, the AC50 is 11.3 µM (active).
